# Source: the supplement of paper PMC9694430
# Where a name gives a salt, the structure may show the parent alone.
# Columns and labels:
# Experiment in all cases: thermal shift delta Tm vs DMSO control; higher = stronger stabilization (binding)
# Details in all cases: 12.5 µM; protein concentration 2 µM
# [1] = system: LOC_OS01G01410-cb001
# Procedure, shortened: (§1)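 Purified, E. coli-expressed rice kinase domain constructs were tested by differential scanning fluorimetry in 96-well plates: 19.5 μl of 2 μM kinase in 100 mM potassium phosphate pH 7.5, 150 mM NaCl, 10% glycerol, 5 × SYPRO Orange, plus compound in DMSO. Fluorescence was read from 25°C to 95°C at 0.05°C/s. Melting temperatures came from Boltzmann fits, and the shift is the triplicate mean relative to protein with DMSO alone.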
# [2] = system: LOC_OS01G02750-cb003
# Procedure, shortened: as §1
# [3] = system: LOC_OS01G10900-cb004
# Procedure, shortened: as §1
# [4] = system: LOC_OS01G13800-cb001
# Procedure, shortened: as §1
# [5] = system: LOC_OS01G14860-cb001
# Procedure, shortened: as §1
# [6] = system: LOC_OS01G21960-cb002
# Procedure, shortened: as §1
# [7] = system: LOC_OS01G39600-cb002
# Procedure, shortened: as §1
# [8] = system: LOC_OS01G48390-cb002
# Procedure, shortened: as §1
# [9] = system: LOC_OS01G51400-cb002
# Procedure, shortened: as §1
# [10] = system: T1, LOC_OS01G52050-cb004
# T1 sequence (whole entry): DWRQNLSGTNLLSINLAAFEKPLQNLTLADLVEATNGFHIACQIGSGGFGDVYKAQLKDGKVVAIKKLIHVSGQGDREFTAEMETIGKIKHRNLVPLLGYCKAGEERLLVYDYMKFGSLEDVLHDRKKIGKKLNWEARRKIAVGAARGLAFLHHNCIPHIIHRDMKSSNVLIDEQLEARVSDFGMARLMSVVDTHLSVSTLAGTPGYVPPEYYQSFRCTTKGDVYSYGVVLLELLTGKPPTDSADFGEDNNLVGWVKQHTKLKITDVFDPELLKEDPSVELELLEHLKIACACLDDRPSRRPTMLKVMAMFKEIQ
# Procedure, shortened: as §1
# [11] = system: LOC_OS01G57100-cb003
# Procedure, shortened: as §1
# [12] = system: LOC_OS01G60330-cb001
# Procedure, shortened: as §1
# [13] = system: LOC_OS01G60700-cb002
# Procedure, shortened: as §1
# [14] = system: LOC_OS01G63280-cb003
# Procedure, shortened: as §1
# [15] = system: LOC_OS01G67340-cb003
# Procedure, shortened: as §1
# [16] = system: LOC_OS01G70970-cb002
# Procedure, shortened: as §1
# [17] = system: LOC_OS02G07810-cb001
# Procedure, shortened: as §1
# [18] = system: LOC_OS02G08530-cb003
# Procedure, shortened: as §1
# [19] = system: LOC_OS02G14120-cb001
# Procedure, shortened: as §1
# [20] = system: LOC_OS02G17970-cb001
# Procedure, shortened: as §1
Compound,thermal shift delta Tm [1] [°C],thermal shift delta Tm [2] [°C],thermal shift delta Tm [3] [°C],thermal shift delta Tm [4] [°C],thermal shift delta Tm [5] [°C],thermal shift delta Tm [6] [°C],thermal shift delta Tm [7] [°C],thermal shift delta Tm [8] [°C],thermal shift delta Tm [9] [°C],thermal shift delta Tm [10] [°C],thermal shift delta Tm [11] [°C],thermal shift delta Tm [12] [°C],thermal shift delta Tm [13] [°C],thermal shift delta Tm [14] [°C],thermal shift delta Tm [15] [°C],thermal shift delta Tm [16] [°C],thermal shift delta Tm [17] [°C],thermal shift delta Tm [18] [°C],thermal shift delta Tm [19] [°C],thermal shift delta Tm [20] [°C]
CCC[C@H](NC(=O)/C(C#N)=C/c1cccc(Br)n1)c1ccccc1 [Degrasyn (WP1130)],-2.54,-8.18,0.28,0.06,-2.02,0.19,-4.1,-0.09,-1.59,-3.54,5.82,0.61,1.12,-5.45,-3.27,0.17,0.68,-0.39,-1.56,4.33
Cc1nc(NC(=O)N2CCC[C@H]2C(N)=O)sc1-c1ccnc(C(C)(C)C(F)(F)F)c1 [Alpelisib (BYL719)],0.28,1.42,3.68,-0.51,-0.19,0.02,-0.17,0.54,0.42,0.12,0.37,0.43,1.65,0.27,0.12,0.36,0.62,-0.09,2.13,1.03
O=C(Nc1cnn2ccc(N3CCC[C@@H]3c3cc(F)ccc3F)nc12)N1CC[C@H](O)C1 [Larotrectinib (LOXO-101) sulfate],-0.1,0.5,0.8,0.17,0.39,0.24,-0.28,1.09,-0.18,0.04,1.19,0.93,0.28,-0.24,0.23,0.22,0.18,0.6,3.12,0.72
CCn1c(C(=O)N(C2CC2)C2CC2)cc2c3c(ncn3C)c(Nc3cc(C)n(C)n3)nc21,0.37,1.05,-0.06,0.41,0.41,1.12,-0.02,0.34,0.23,0.97,1.18,1.11,1.61,0.73,0.2,0.33,0.6,1.47,4.36,1.3
CC[C@@H](N)CNc1ccnc(-c2cc(-c3cnn(C)c3)ccc2O)n1,0.15,2.58,0.85,-0.28,2.58,2.15,-0.05,1.98,0.28,1.98,0.71,0.32,-0.42,0.05,1.83,0.65,-0.8,2.73,4.11,0.54
CO[C@H]1C[C@@H]2CC[C@@H](C)[C@@](O)(O2)C(=O)C(=O)N2CCCC[C@H]2C(=O)O[C@H]([C@H](C)C[C@@H]2CC[C@@H](OC(=O)C(C)(CO)CO)[C@H](OC)C2)CC(=O)[C@H](C)/C=C(\C)[C@@H](O)[C@@H](OC)C(=O)[C@H](C)C[C@H](C)/C=C/C=C/C=C/1C,1,0.76,0.53,0.18,0,0.4,0.18,0.44,0.1,0.73,1.06,1.91,0.66,0.23,-0.48,0.3,0.33,0.57,0.93,0.36
